# ALDH1A1 block – ALDH1A1 (human) enzyme inhibition; Purified ALDH1A1, NADH fluorescence, propionaldehyde substrate; Potency, µM (series often up to 75.3 µM), inactives show top-dose activity, negative = inhibition, most hits filed as inhibitors; actives 7.3% (n = 220,000); AID 1030;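 also: potency is read from the fitted curve at half-maximal effect; plate controls were no enzyme wells and a reference inhibitor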
# Lamin A splicing – modulators of lamin A splicing; AID 1487; actives 0.01% (n = 200,000); HeLa LMNA splicing GFP/RFP minigene ratio, 48 h; Potency, µM (series often up to 46.1 µM), without a hit: at the top dose ratio change, negative = inhibition, actives largely listed as inhibitors; active = well fitted inhibition curve with a large enough effect in the signal ratio, with a control signal flat, not every such curve was filed as active; inconclusive = small, poorly fitted or top-dose-only effect, or effect the other way, or a change in a side signal; the % refers to the signal ratio; also: potency is read from the fitted curve at half-maximal effect
#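 S3 HeLa cells stably expressing lamin A-EGFP splicing minigene plus DsRed2, 600 cells/well, 48 h compound exposure at 37C. Laser-scanning cytometry; analysed as GFP (500-530 nm)/RFP (575-640 nm) total intensity ratio; 0.5% DMSO vehicle.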
# HPGD inh – blocks human HPGD enzyme activity; P15428; purified HPGD, NADH fluorescence kinetic, PGE2 substrate; Potency, µM, for the others: at the top dose activity change, negative = inhibition, usual class: inhibitors; actives 4.3% (n = 150,000); AID 894; also: potency is read from the fitted curve at half-maximal effect
# Target sequence (P15428 whole entry, looked up): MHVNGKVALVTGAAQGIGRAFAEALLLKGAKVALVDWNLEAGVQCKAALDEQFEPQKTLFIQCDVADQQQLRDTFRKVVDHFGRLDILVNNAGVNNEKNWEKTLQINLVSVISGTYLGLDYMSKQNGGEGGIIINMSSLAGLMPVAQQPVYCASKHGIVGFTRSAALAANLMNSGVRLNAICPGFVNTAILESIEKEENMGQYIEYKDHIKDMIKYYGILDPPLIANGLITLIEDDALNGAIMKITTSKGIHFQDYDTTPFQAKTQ
#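 20 nM HPGD preincubated 15 min at room temperature with compound in 50 mM Tris-HCl pH 8, 0.01% Tween 20. Started with 1 mM NAD+ and 30 uM prostaglandin E2; NADH fluorescence (360/450 nm) read 5 times over 30-s intervals, last minus first.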
# Luc counter – Kinase-Glo luciferase inhibition (counter-screen); Q27757; Kinase-Glo luciferase, ATP luminescence, 8 min; Potency, µM (titrated, usually from 38.3 µM), for the others: at the highest dose activity change, negative = inhibition, actives largely listed as inhibitors; actives 0.28% (n = 200,000); active = well fitted inhibition curve with a large enough effect; inconclusive = small, poorly fitted or top-dose-only effect; also: potency is read from the fitted curve at half-maximal effect; nearly all actives have a fitted effect of over 60% in size
#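 Recombinant Kinase-Glo luciferase, 10 uM ATP (linear range), luciferin; imidazole pH 7.2 / KCl / MgCl2 / Tween / BSA buffer; 8 min RT; luminescence.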
# PNC assembly inh – perinucleolar compartment assembly inhibition. PC3M PTB-GFP, PNC prevalence imaging, 16 h; stronger effect = lower value. activity change (PNC), negative = inhibition, % at 10 µM. actives 3.1% (n = 140,000);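 active = readout at or below -70, meaning at least 70% loss of cells showing the perinucleolar compartment, a nuclear body marking cancer cells; inconclusive = readout between -30 and a set limit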;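 also: plate controls were DMSO wells for no effect and camptothecin positive control wells for full effect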
#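 Compounds are pinned in duplicate onto adhered PC3M cells stably expressing GFP-tagged PTB and incubated 16 h at 37 C. Cells are then fixed, nuclei stained with Hoechst, and PNC-positive cells counted.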
# An asterisk follows results filed as active; ? = inconclusive; / = no result given; ! = repeats disagree; [ ] = dose if it differs, or a comment. In the library only some 10% were active in any assay of this set; here they are far more common. Unless noted, calls follow the shape of the dose curve; as a rule, active = well fitted inhibition curve with a large enough effect (not every such curve was filed as active); inconclusive = small, poorly fitted or top-dose-only effect, or another doubt; inactive = no such curve, though single readings can be large or run the other way. Unless noted, % is scaled to controls: 0 for no effect and ±100 for the full control effect.
SMILES,ALDH1A1 block,Lamin A splicing,HPGD inh,Luc counter,PNC assembly inh
O=c1[nH]c(=S)n(C2CC2)c(O)c1C=NCCN1CCOCC1,12%,/,/,/,/
Oc1cc(Cl)c(Cl)c(Cl)c1Cl,1%,/,?,/,/
Cc1ccc(NC(=O)OC(C)CNC(=O)Oc2cccc(C)c2)cc1 (stereo not drawn),20µM*,14%[46 µM],/,-1%,/
CC(C)C[C@H](NC(=O)[C@H](Cc1ccccc1)NC(=O)CNC(=O)[C@@H](NC(=O)[C@@H](N)Cc1ccc(O)cc1)[C@H](C)O)C(=O)N[C@H](C(=O)O)[C@H](C)O,11%,/,/,/,/
CCC(=NCc1ccc2c(c1)OCO2)c1c(O)n(C2CCCCC2)c(=O)[nH]c1=O,13µM*,-14%,-29%,-1%,-83*
O=[N+]([O-])c1ccc2nc(CCCc3nc4ccc([N+](=O)[O-])cc4[nH]3)[nH]c2c1,14µM*,?,/,0%,/
Oc1cccc(Cl)c1,2%,/,-7%,/,/
CN(C)CCCc1cccnc1,2%[13.5 µM],/,-7%,-4%[7.66 µM],/
C=CCN1C(=O)NC(=O)/C(=C/c2ccoc2)C1=O,?,?,25µM*,5%,43
C[C@H](Br)CN(C[C@H](C)Br)c1ccc2c(c1)Cc1ccccc1-2,-8%[13.5 µM],/,-17%,-4%[7.66 µM],/
C(=NC1CCCCC1)=NC1CCCCC1,-8%,/,-1%,/,/
COc1cccc2c1C13CC[N+]4(CC5CC5)CO[C@]1(CCC(=O)C3)C4C2,-3%,/,/,/,/
O=C1NC(=S)N(c2ccccc2F)C(=O)/C1=C\c1cccs1,20µM*,?,7.9µM*,-1%,18
COc1ccc(C(C)=O)cc1CC(C(=O)c1ccc(C)c(C)c1)N(C)C (stereo not drawn),-5%,-6%,5%,-2%,17
CC(C)=CCCC1(C)C=Cc2c(O)c3c(c(CC=C(C)C)c2O1)OC12C(CC4CC1C(C)(C)OC2(C/C=C(/C)C(=O)O)C4O)C3=O (stereo not drawn),?,/,-20%,-8%,/
Cc1cc(/C=C2\C(=O)NC(=S)N(C)C2=O)c(C)n1C1CCCCC1,-8%,-8%,-1%,-3%,?
O=C1NC(=O)N(Cc2ccco2)C(=O)/C1=C/c1cccn1CCOc1ccccc1Cl,-4%,?,28µM*,-2%,-4
c1ccc(CCN2CCC(N3CCN(c4ccccc4)CC3)CC2)cc1,1%,0%,11%,-3%,-100*
CCN(CC)C(=O)c1ccc(NC(=O)CCCSc2ccccc2)cc1,-6%,/,/,-2%,/
C=CCN1C(=O)NC(=O)C(Cc2ccc(OC)c(OC)c2)C1=O (stereo not drawn),25µM*,-11%,-6%,-4%,-19
CCOC(=O)CC(SP(=O)(OC)OC)C(=O)OCC (stereo not drawn),11µM*,/,-21%,/,/
COc1ccc(N=Cc2c(O)n(CC3CCCO3)c(=O)[nH]c2=O)cc1 (stereo not drawn),?,5%,?,-5%,47
COC(=O)c1ccc(N2C(=O)CC(N3CCC(O)(c4ccc(Br)cc4)CC3)C2=O)cc1 (stereo not drawn),3.2µM*,18%,-9%,-3%,52
CN(CCC(=O)O)C1=Nc2ccc(Cl)cc2C(c2ccccc2)=[N+]([O-])C1,7%[13.5 µM],/,-5%,2%[7.66 µM],/
C[C@@H]1CC[C@@]2(OC1)O[C@H]1[C@@H](O)[C@H]3[C@@H]4CC[C@H]5C[C@@H](O[C@@H]6O[C@H](CO)[C@H](O[C@@H]7O[C@H](CO)[C@@H](O)[C@H](O[C@@H]8OC[C@@H](O)[C@H](O)[C@H]8O)[C@H]7O[C@@H]7O[C@H](CO)[C@@H](O)[C@H](O[C@@H]8O[C@H](CO)[C@@H](O)[C@H](O)[C@H]8O)[C@H]7O)[C@H](O)[C@H]6O)[C@H](O)C[C@]5(C)[C@H]4CC[C@]3(C)[C@H]1[C@@H]2C,20µM*,/,-5%,/,/
SMILES,ALDH1A1 block,Lamin A splicing,HPGD inh,Luc counter,PNC assembly inh
COC(=O)C(O)C(O)(CCC(C)C)C(=O)OC1C(OC)=CC23CCCN2CCc2cc4c(cc2C13)OCO4 (stereo not drawn),8%,/,0%,0%[39.9 µM],/
CC1(C)CC(=O)C2=C(C1)OC(N)=C([N+](=O)[O-])C2c1ccc(C#N)s1 (stereo not drawn),20µM*,/,/,-3%,/
COc1ccc(CCn2c(O)c(C=NCc3ccc4c(c3)OCO4)c(=O)[nH]c2=O)cc1OC,5µM*,4%,-4%,-1%,6
COC(=O)C[C@]1(C(=O)OC)CN(C#N)N(c2ccc(Cl)cc2)C12c1ccccc1-c1ccccc12,-4%,?,-26%,0%,-100*
COC[C@H]1OC(=O)c2coc3c2[C@@]1(C)C1=C(C3=O)[C@H]2CCC(=O)[C@@]2(C)C[C@H]1OC(C)=O,28µM*,/,32µM*,-16%,/
COCc1cc(C)c(C#N)c(=S)[nH]1,?,-1%,?,-2%,9
O=C(Oc1ccccc1)N1CCC[C@@]2(CCN(Cc3ccccc3)C2)C1,4%,/,-7%,-1%,/
O=C(CN1CCCCC1)c1ccccc1F,3%,?,/,-4%,/
Cc1cc(/C=C2/C(=O)NC(=O)N(C)C2=O)c(C)n1-c1ccccc1,2%,?,/,-6%,/
Cn1cnc([N+](=O)[O-])c1Sc1ccc([N+](=O)[O-])cc1,7.9µM*,/,/,1%,/
CN(CCOc1ccc(C=C2C(=O)NC(=O)NC2=O)cc1)c1ccccn1,?,/,/,-2%,/
NCCSC(c1ccccc1)c1ccccc1,-12%[13.5 µM],/,-8%,0%[7.66 µM],/
c1ccoc1,8%,/,-3%,/,/
O=C(CCl)c1ccc(Cl)cc1Cl,0.16µM*,/,-9%,/,/
O=[N+]([O-])c1cc(Cl)c(Cl)c(Cl)c1,?,/,-3%,/,/
COC(=O)Nc1cccc(OC(=O)Nc2cccc(C)c2)c1,?,/,-27%,/,/

# Screens as filed in PubChem.
